# Results: PMC4336329 (PLoS ONE, 2015)
# About 14,000 (4.5%) of roughly 310,000 compounds showed an effect of 50% or more. Effects have a minus sign here. The entries come from a sample that favours strong results as a whole.
# Molecular target: human ether-à-go-go-related gene (hERG) potassium channel (human, UniProt Q12809)
# Experiment: primary screen, population patch clamp on CHO cells stably expressing hERG; higher = less effect of the substance
# 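Also: peak tail current of the secondary pulse compared with the same well before compound.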
# Chain of human ether-à-go-go-related gene (hERG) potassium channel (Q12809 whole entry, looked up): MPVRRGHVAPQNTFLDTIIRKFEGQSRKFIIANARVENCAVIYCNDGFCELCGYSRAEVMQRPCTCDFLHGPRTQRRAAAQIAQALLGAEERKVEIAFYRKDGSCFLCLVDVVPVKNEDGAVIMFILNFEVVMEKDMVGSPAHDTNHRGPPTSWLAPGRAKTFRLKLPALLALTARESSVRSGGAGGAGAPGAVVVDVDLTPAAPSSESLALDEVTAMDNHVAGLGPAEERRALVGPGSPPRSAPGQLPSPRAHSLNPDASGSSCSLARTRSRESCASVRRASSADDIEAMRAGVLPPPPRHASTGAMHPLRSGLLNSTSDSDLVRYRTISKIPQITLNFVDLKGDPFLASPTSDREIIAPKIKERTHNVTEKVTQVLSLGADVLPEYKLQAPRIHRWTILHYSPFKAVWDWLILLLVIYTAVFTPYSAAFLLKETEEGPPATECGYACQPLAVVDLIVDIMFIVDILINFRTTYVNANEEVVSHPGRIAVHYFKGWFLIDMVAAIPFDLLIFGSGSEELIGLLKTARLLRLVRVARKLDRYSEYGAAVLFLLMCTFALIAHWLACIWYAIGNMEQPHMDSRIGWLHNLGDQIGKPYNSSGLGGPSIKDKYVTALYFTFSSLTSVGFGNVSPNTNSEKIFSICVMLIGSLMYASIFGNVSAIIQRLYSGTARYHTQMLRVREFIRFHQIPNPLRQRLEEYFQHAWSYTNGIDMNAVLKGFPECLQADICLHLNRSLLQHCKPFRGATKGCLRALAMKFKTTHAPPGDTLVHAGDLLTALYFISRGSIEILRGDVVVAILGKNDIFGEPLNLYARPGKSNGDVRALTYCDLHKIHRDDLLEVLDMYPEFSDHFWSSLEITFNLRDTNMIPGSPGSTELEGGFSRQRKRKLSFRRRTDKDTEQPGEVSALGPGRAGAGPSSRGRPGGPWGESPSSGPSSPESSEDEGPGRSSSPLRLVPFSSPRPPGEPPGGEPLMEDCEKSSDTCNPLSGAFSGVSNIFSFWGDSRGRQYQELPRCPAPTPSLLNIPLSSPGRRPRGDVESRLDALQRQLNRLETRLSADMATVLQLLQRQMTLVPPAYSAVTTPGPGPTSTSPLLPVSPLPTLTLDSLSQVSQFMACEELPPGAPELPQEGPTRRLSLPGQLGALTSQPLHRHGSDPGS
row,Compound,"hERG current change (%, negative = inhibition) at 10uM [%]"
1,COc1ccc2nc(NC(=O)[C@@H]3CCCN3C(=O)c3cccs3)sc2c1,-56.4
2,COCCN(CC1CCCN(C2Cc3ccccc3C2)C1)C(=O)CCSC (stereo not drawn),-45.8
3,CCN(c1ccccc1)S(=O)(=O)c1ccc(C(=O)Oc2ccc(C(C)=O)cc2)cc1,8.41
4,O=C(N/N=C/c1ccc(Br)cc1)c1cc[n+](Cc2ccccc2)cc1.[Cl-],-10.7
5,CCCNC(=O)CCc1c(C)nc2c(c(C)nn2-c2ccc(C)cc2)c1C,-0.266
6,Cc1cccc(NC(=O)c2ccc3c(c2)C(=O)N(c2ccccc2C)C3=O)n1,-10.5
7,CCOC(=O)/C(C#N)=N/Nc1ccc(S(=O)(=O)Nc2cc(OC)nc(OC)n2)cc1,-13.1
8,COc1ccc(C(=O)O)cc1S(=O)(=O)Nc1cccc(C)c1,-18.9
9,COc1ccc(S(=O)(=O)NCc2cccnc2)cc1NC(=O)c1ccc(Cl)cc1,-52.2
10,CC(C)CC(NS(=O)(=O)OCC(Cl)(Cl)Cl)c1ccccc1 (stereo not drawn),1.57
11,CC(=O)Nc1ccc(S(=O)(=O)N[C@@H](C)C(=O)Nc2ccc(N3CCOCC3)cc2)cc1,15.1
12,O=C([O-])c1cc(-c2ccccc2)cc(-c2ccccc2)[n+]1Cc1ccccc1,-10.1
13,CCOC(=O)c1cc2c(=O)n3ccccc3nc2n(C)c1=NC(=O)c1c(-c2c(F)cccc2Cl)noc1C,14
14,COc1cc(Cl)c(CN2CCC(CO)(CCOc3ccccc3)CC2)cc1OC,-80.7
15,O=C(COC(=O)/C=C/c1ccc(S(=O)(=O)N2CCOCC2)cc1)NC1CCCCCCC1,32.2
16,COc1cc2c(cc1OC)-c1c(OC)c(OC)c(OC)c3ccnc(c13)C2=O,-53.8
17,Cc1ccc2nc(-c3ccccc3O)c(Nc3ccc4c(c3)OCCO4)n2c1,9.98
18,O=C(c1ccc2ccccc2n1)N1CCN(c2ccccc2)CC1,-3.81
19,O=C(Nc1ccc(Cl)cn1)c1cccc(S(=O)(=O)N2CCCC2)c1,-50.9
20,Cc1nc(SCC(=O)Nc2cccc(C(=O)O)c2)n[nH]1,24.9
21,Cc1ccccc1CN1C2=NCCCN2c2ccccc21.Cl,-68
22,O=C(Nc1ccnn1C1CCN(C2CCCC2)CC1)c1ccccc1Cl,-45
23,Cc1cc(N2CCCC(C(=O)Nc3cccc4ccccc34)C2)n2ncnc2n1 (stereo not drawn),-61.9
24,Cc1c(Cl)cccc1Nc1nc(N)nc(CN2CCCCCC2)n1,-74.6

row,Compound,"hERG current change (%, negative = inhibition) at 10uM [%]"
1,CCN1C(=O)[C@H]2[C@@H](c3ccc(OC)cc3)N3C(=O)CN(CCOC)C(=O)[C@@]3(C)[C@H]2C1=O,-2.75
2,CC(Oc1ccc(F)cc1)C(=O)Nc1cc(S(=O)(=O)N2CCOCC2)ccc1N1CCN(C)CC1 (stereo not drawn),-29.9
3,Nc1ccccc1-c1nnc2n1CCCCC2,25.8
4,CCOc1ccc(NC(=O)COC(=O)CNC(=O)c2ccc(-c3ccccc3)cc2)cc1,2.3
5,Cn1c(=O)n(Cc2ccc(F)cc2)c(=O)c2c1nc1n2CCN1Cc1ccco1,-55.4
6,Cc1ccc(C)c(OCc2cc(C(=O)N3CCN(C(=O)c4ccco4)CC3)no2)c1,-10.7
7,Cc1ccc(-c2nc(NCCN(C)C)c3ccccc3n2)cc1,-44.9
8,CCc1c(C)sc(NC(=O)c2cc(-c3ccc(O)cc3)on2)c1C#N,11.2
9,COc1ccc(-c2cc(C3CCNCC3)[nH]n2)cc1,18.7
10,CC(C)CCNC(=O)COc1ccc(C(=O)c2ccccc2)cc1,-23.8
11,O=C(c1ccccc1)N1CCN(C(=O)c2ccncc2)CC1,14.3
12,O=C(c1ccc(Cl)cc1)C1CCN(C(=O)c2ccccc2)CC1,-34.3
13,CCn1cc(C(=O)NCCCN2CCCC(C)C2)c(=O)c2cc(S(=O)(=O)N3CCc4ccccc4C3)ccc21 (stereo not drawn),-75.7
14,C=CCNC(=O)c1onc(CSc2ccc(Cl)cc2)c1C(=O)NCC=C,-36.6
15,CC1(C)c2cc(O)ccc2OC1N1CCOCC1 (stereo not drawn),13.6
16,CCOC(=O)C1CCCN(CC(=O)Nc2c(C(=O)OC)[nH]c3ccc(Br)cc23)C1 (stereo not drawn),-30.9
17,O=C(NCCCn1ccnc1)c1noc2c1CCCC2,-41.8
18,C=CCn1c(SCCC#N)nnc1-c1ccncc1,-4.28
19,COCCNC(=O)c1c(N)n(/N=C/c2ccc(F)cc2)c2nc3ccccc3nc12,-0.595
20,CCN(CC)S(=O)(=O)c1ccc(OC)c(NC(=O)CC2CCCC2)c1,-10.8
21,O=C(c1ccco1)N1CCN(C(=O)c2cc(-c3ccccc3F)no2)CC1,-15.8
22,Cc1ccc(S(=O)(=O)Nc2ccc(-c3ccc4nncn4n3)cc2)cc1,-9.23
23,O=C(CNC(=O)c1cccs1)OCC(=O)c1ccccc1,8.55
24,Cc1c(CN2CCCC(C(=O)Nc3cccc(-n4cccn4)c3)C2)cnn1C (stereo not drawn),7.86
